Here are results for 46 sequences from the supplement of paper PMC11417369.

Over roughly 25,000 sequences, “ln(normalized median fluorescence intensity)” has its median near 9.3; the highest 2% begin near 10. Only a selection was taken, and the highest values are over-represented in it overall.

The experiment deals with PF3D7_0420300 AP2 domain 1 (GST-tagged). Briefly: gcPBM binding intensity (ln(normalized median fluorescence intensity)); higher = stronger DNA binding. Summed up:
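Each value is the highest Masliner-normalised natural-log median intensity across replicate spots of either orientation of a probe. The probes were primer-extended double-stranded 36-bp intergenic genomic sequences on an Agilent 4 × 180k array, alongside negative controls, exposed for 1 h to GST-tagged P. falciparum DNA-binding domains expressed in E. coli. Bound protein was picked up with Alexa488 anti-GST antibody and scanned at 488 nm.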
In the case of “AACATAAAAATTGAAGCACACACACTAATGAAATAC [CACACA_site8287]”, the “gcPBM binding intensity (ln)” value came to 10.2. Under “TAGTATAATATGAACACACACACACCGACAAAAAAA [CACACA_site5151]” stands 9.99; under “AATACATACGGACACACACACACATATATATATATA [CACACA_site5884]”, 10.2; under “GGCATACACGGACACACACACACACCGACATATATA [CACACA_site4493]”, 10.3. Then “AAAATAAAATATTTCTGTACTTATAACTATTCTATA [XGTACX_site8007]”, with 9.14; and “TAAAAGGATACATATACACACATATATATATATATA [CACACA_site2791]”, with 9.32.

In the case of “AAAAAAAAAAAAAAAAGGGGGGGAGGGATTGAAAAA [CACACA_negctrl_site193]”, the “gcPBM binding intensity (ln)” value came out at 10. Then “TTAATACCCAGACACACACACACAAAATAAAATACA [CACACA_site7968]”, with 10.1; and “ATGGACAAAAAATATATACACACGAGGAAACCAACA [CACACA_site3726]”, with 10.1; and “TAATAAAAAATATATACACACAAATAAATAAATAAA [CACACA_site4037]”, with 9.83. Consider “TAAATAAATAAAAAAACACACATATATATATATATA [CACACA_site4029]”, for which the “gcPBM binding intensity (ln)” value was 9.51. Then ATATATATGGAAACAGTGCAATACATATATATATAT, with 9.71. Under “TTTACTTTCCCAAGTTGTACTGCTTCTAAGCTTTTT [XGTACX_site2708]” stands 9.21. Then “AACATACACATATACACACACACATATATACCTATA [CACACA_site6643]”, with 10.4. Turning to “TCTTTTTAGATATATACACACCGTGTCTACCTATAC [CACACA_site7551]”, the “gcPBM binding intensity (ln)” value is 9.41.

Turning to “TTTTATATATATTATACACACAAGGAAAAAAAAAAA [CACACA_site3677]”, the “gcPBM binding intensity (ln)” value came to 9.53.

For “TTCATTCATTTTATTACACACAAAAAAAAAAAAAAA [CACACA_site3680]”, the “gcPBM binding intensity (ln)” value came out at 9.07. Then “AAAGAAAATTAAAAAGAACACACAAATATATATATA [CACACA_site9196]”, with 9.67; and “CATACATACATACATACACACATACCTATATTTATA [CACACA_site6769]”, with 9.79. Under “TAAATATATAAATACACACACATACACAAAAAAAAA [CACACA_site5890]” stands 10.1. Take “ACATCAAGAATTATTAAGAATACGGATAGATAAAAT [GTGCAC_negctrl_site261]”: the “gcPBM binding intensity (ln)” value is 9.4. Under “CATATATAGATATATACACACATACATACATACATA [CACACA_site7748]” stands 9.59. Then “GGAATAATATAAAACACACACATAAATATAAATATA [CACACA_site3376]”, with 9.9; and “AGATAAAAAAAGTACACACACACATATATTTATATA [CACACA_site7437]”, with 10.1; and “TACATATTTATATACACACACACACGGATATTTATA [CACACA_site7239]”, with 10.3. Under “TAGTATAATATGAACACACACACACCCACAAAAAAA [CACACA_site2009]” stands 10; under “AAAAAAAAAAAAAAAAGTACGTATCAAAGCATCAAA [XGTACX_site880]”, 9.42. Consider “TATATATATAGACACACACACATATAAATAAATAAA [CACACA_site444]”, for which the “gcPBM binding intensity (ln)” value was determined as 10.1. Under “ATTAATTATATATATACACACACATACACCCAAATA [CACACA_site9126]” stands 10; under “ATATTATATATATACACACACACATGCATGCACCTA [CACACA_site106]”, 10.2; under “AAAAAACAAAAACACACGCACACAAAAAAAAAAAAA [CACACA_site802]”, 9.82.

On to “AATAAATATATATACACACCCATATATATATATATA [CACACA_site2595]”, for which the “gcPBM binding intensity (ln)” value was found to be 9.43.

As for “AATAGTAAAAGATATACACACACCAAAAAATAGAAT [CACACA_site2289]”, the “gcPBM binding intensity (ln)” value was 10.3. Take “ATAAAATACATATAAACACACATATAAACCGACATA [CACACA_site2477]”: the “gcPBM binding intensity (ln)” value came out at 10. Under “TAATAACTACAAAAAAAAAAGAAAAATAGAAAAAGG [CACACA_negctrl_site1102]” stands 9.55; under “ATTAATATATTATCATGTACACAAAAATAATTTTAT [XGTACX_site7257]”, 9.13. Under “ATAAATAAATAAATAAATAAATATACATATACATAT [CACACA_negctrl_site205]” stands 9.39; under ATTATATATAATATAGTGCATGTAAAAAATAAAACA, 9.48; under “GTTTAAAAAAATTATCAACTTTAAAAAGGTAACATT [XGTACX_negctrl_site203]”, 8.99.

Consider “TATATATGTATATATGGTACAGAATATTCTACATTA [XGTACX_site5077]”, for which the “gcPBM binding intensity (ln)” value is 9.23. With TATTTATTTTTTTTTGTGCACTTAATATAATCTTAC, the “gcPBM binding intensity (ln)” value was 9.24.

For the sequence “TTATGGTTATACATATGTACATATATATATATATAT [XGTACX_site1494]”, the “gcPBM binding intensity (ln)” value is 9.29. Then “TAAATAATGTAAAAAACATCATCAAAATGTTAATTA [CACACA_negctrl_site1768]”, with 9.09. Under “AAATTCTTAACCCAACGTACATATAATAAATTCTTA [XGTACX_site8538]” stands 9.1; under “AAACTTGTAAGAAACACACACACACGCATATAAATA [CACACA_site6518]”, 10; under “CGCACAGACGGACACACACACACATATATATATATA [CACACA_site5249]”, 10.1.
